An excerpt weighted towards active compounds, which were near 4.1% of everything screened.
PTK2B oligo ant = blocks oligomerization of human Pyk2 in cells. Q14289. Q293 cells, Pyk2 FERM NanoBiT luminescence; stronger effect = lower value. z-score (the deposit names both 25 µM and 10 µM). 0.83% of 99,000 active. AID 1347419;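 active = Z-score of -3 or lower, scaled per plate to the spread of control and sample wells; inactive = z-score above -3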;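 also: negative z-score means lost luminescence so less FERM oligomerization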
CD11b adhes inh = CD11b/CD18-fibrinogen binding inhibition; K562 CD11b/CD18 adhesion to fibrinogen, ATPlite luminescence; Mn2+ added to activate the integrin; AID 1497; inhibition, % at 10 µM; 0.54% of 93,000 active;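 active = primary inhibition of 50% or more at 10 µM, then 40% or more on retest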
Target sequence (P05107 whole entry, looked up, other chains not shown): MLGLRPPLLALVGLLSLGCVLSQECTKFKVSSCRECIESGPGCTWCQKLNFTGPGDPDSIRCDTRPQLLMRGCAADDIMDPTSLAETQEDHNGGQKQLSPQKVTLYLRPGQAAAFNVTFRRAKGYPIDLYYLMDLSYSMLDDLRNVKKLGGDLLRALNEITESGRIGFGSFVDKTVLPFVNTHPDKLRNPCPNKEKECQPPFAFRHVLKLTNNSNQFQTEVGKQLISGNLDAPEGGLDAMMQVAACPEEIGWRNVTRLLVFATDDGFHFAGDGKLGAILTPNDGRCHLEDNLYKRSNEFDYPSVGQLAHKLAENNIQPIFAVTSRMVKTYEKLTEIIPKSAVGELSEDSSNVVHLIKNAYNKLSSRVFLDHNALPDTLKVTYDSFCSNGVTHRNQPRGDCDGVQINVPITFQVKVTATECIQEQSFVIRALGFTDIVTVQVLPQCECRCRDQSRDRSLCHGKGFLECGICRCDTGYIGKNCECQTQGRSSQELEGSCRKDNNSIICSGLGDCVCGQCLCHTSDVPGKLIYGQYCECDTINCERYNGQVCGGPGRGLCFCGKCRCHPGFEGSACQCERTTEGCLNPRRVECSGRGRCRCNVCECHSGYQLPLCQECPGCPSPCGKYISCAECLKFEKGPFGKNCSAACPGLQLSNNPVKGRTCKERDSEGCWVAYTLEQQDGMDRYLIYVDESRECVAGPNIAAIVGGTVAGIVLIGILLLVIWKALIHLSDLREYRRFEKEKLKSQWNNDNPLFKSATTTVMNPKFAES
MRP-1 activ = activators of MRP-1; AID 799; 0.61% of 140,000 active; viability increase, % at 10 µM; H69AR cells + doxorubicin, viability rescue, CellTiter-Glo;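 active = viability gain under doxorubicin at or above a set limit, the compound median plus 3 SD, cut at about 4.7% in these data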;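 also: MRP-1 overexpressing cells given doxorubicin 25 µM after compound pretreatment; 18-22 h compound pretreatment then 72 h with doxorubicin before readout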
Cav32 inh = human Cav3.2 channel inhibition, primary screen | 4% of 100,000 active | AID 449739 | B-score at 10 µM | Cav3.2-expressing cells, Fluo-4 calcium fluorescence FDSS; stronger effect = lower value;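 active = single-dose well whose peak fluorescence ratio is a statistical outlier from its plate by either plate-standardised score or position-corrected B-score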
MRP reversal = MRP-mediated drug resistance reversal; 0.04% of 85,000 active; differential viability (reversal), % at 10 µM; H69AR cells + 2 uM doxorubicin, CellTiter-Glo, 72 h; AID 602;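 active = viability drop by adding the cancer drug above about 55%, with treated viability meeting a 40% cutoff, limit read from the data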;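 also: larger differential means the compound sensitizes cells more to doxorubicin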
Mac1 fbg enh = CD11b/CD18-fibrinogen binding enhancement; P05107+P11215; K562 CD11b/CD18 adhesion to fibrinogen, ATPlite luminescence; 0.07% of 93,000 active; activation, % at 10 µM; AID 1499;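 active = 10 µM primary screen giving 50% or more activity, confirmed by 40% or more on retest at that dose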
Large screens that a line does not name were inactive.

c1ccc2[nH]c(CSc3nccs3)nc2c1	none (no result: CD11b adhes inh, MRP reversal, Mac1 fbg enh)
CC1(C)Cc2c(C#N)c(SCCC#N)nc(N3CCOCC3)c2CS1	Cav32 inh -3.9 (no result: CD11b adhes inh, Mac1 fbg enh)
COc1cccc(CNC(=O)CSCc2cnn(-c3ccccc3)c2-n2cccc2)c1OC	Cav32 inh -6
Cc1cccc(NC(=O)c2cc3n(n2)C(C(F)(F)F)CC(c2ccc4c(c2)OCO4)N3)c1 (stereo unspecified)	Cav32 inh -7.29 (no result: MRP reversal)
Cc1ccccc1N(CC(=O)N/N=C/c1ccc(Cl)cc1)C(=O)c1ccccc1	Cav32 inh -5.2 (no result: MRP reversal)
COc1ccccc1NC(=O)CN1CCN(CC(=O)Nc2ccc(Cl)c(C(F)(F)F)c2)CC1	Cav32 inh -11 (no result: CD11b adhes inh, Mac1 fbg enh)
Cc1ccc(C)n1-n1c(C)nc2scc(-c3ccccc3)c2c1=O	Cav32 inh -6.9
Cc1cc2cc(CNC(=O)Cc3cccs3)ccc2n1C	Cav32 inh -4.2 (no result: PTK2B oligo ant, CD11b adhes inh, MRP-1 activ, Mac1 fbg enh)
CCc1cc(/C(Cc2ccc3ccccc3n2)=N\O)c(O)cc1O	CD11b adhes inh 60, Cav32 inh -3.9 (no result: MRP reversal)
Cc1nnc(C)n1/N=C/c1cc(Br)ccc1O	none (no result: MRP reversal)
COC(=O)CC1SC(=O)NC1=Nc1ccc(O)cc1 (stereo unspecified)	none (no result: CD11b adhes inh, Mac1 fbg enh)
O=C(Cn1cnc2c(nnn2Cc2ccccc2)c1=O)N1CCCc2ccccc21	none (no result: PTK2B oligo ant, CD11b adhes inh, Cav32 inh, Mac1 fbg enh)
O=C(CSc1cn(Cc2ccccc2)c2ccccc12)Nc1nccs1	Cav32 inh -4.3 (no result: PTK2B oligo ant)
COc1cc(C(=O)N2c3ccccc3CC2C)cc(OC)c1OC (stereo unspecified)	none (no result: CD11b adhes inh, Mac1 fbg enh)
CCCCOc1ccc(N2C(=O)CC(N(O)c3ccccc3)C2=O)cc1 (stereo unspecified)	none
COC(=O)c1cc2ccsc2n1CC(=O)Nc1cc(C)cc(C)c1	none
FC(F)(F)c1cc(C(F)(F)F)c2ccc(N3CCN(c4ncccn4)CC3)nc2n1	none (no result: MRP reversal)
O=C(Nc1ncn[nH]1)c1cc(S(=O)(=O)Nc2ccc(Cl)cc2)ccc1Cl	none (no result: PTK2B oligo ant, CD11b adhes inh, Cav32 inh, MRP reversal, Mac1 fbg enh)
Cc1cccc(NC(=O)/C(=C\c2ccc([N+](=O)[O-])o2)NC(=O)c2ccc(Cl)cc2)c1	MRP-1 activ 5.7 (no result: PTK2B oligo ant, Cav32 inh, MRP reversal)
O=C(Cn1c(COc2ccc(Cl)cc2)nc2ccccc21)NCC(F)(F)F	MRP-1 activ 5.6 (no result: PTK2B oligo ant, Cav32 inh, MRP reversal)
CN=c1scc(C)n1/N=C/c1ccc2c(c1)OCO2	Cav32 inh -4
Cc1ccsc1CNn1cnnc1SCc1ccc(Cl)cc1	MRP-1 activ 6.3 (no result: CD11b adhes inh, Mac1 fbg enh)
O=C(Nc1cccc(F)c1)C1CC(=O)N(c2ccc(Cl)cc2)C1 (stereo unspecified)	Cav32 inh -5.8
Cc1ccc(-c2noc(CCC(=O)Nc3ccccc3C)n2)cc1	none
O=C(CSCC(=O)OCC(=O)c1ccc(Br)cc1)Nc1ccc(Br)cc1	none (no result: CD11b adhes inh, MRP reversal, Mac1 fbg enh)
CC(C)(C)n1nnnc1C(c1cccs1)N(Cc1ccc(Cl)cc1)CC1CCCO1 (stereo unspecified)	Cav32 inh -4.6
CCOc1ccc(S(=O)(=O)Nc2ccccc2C(=O)Nc2ccccc2N2CCOCC2)cc1	PTK2B oligo ant -3.13
Cc1cc(C(=O)NCc2cccs2)ccc1[N+](=O)[O-]	none (no result: PTK2B oligo ant, CD11b adhes inh, Cav32 inh, MRP reversal, Mac1 fbg enh)
CCC1Sc2ccccc2N(CC(=O)NCCC2=CCCCC2)C1=O (stereo unspecified)	Cav32 inh -5.8
COc1ccc(OCc2nc3ccccc3[nH]2)cc1	none
COc1ccc(S(=O)(=O)N2CCN(CC(=O)Nc3cccc(F)c3)CC2)cc1	none (no result: CD11b adhes inh, Cav32 inh, Mac1 fbg enh)
O=C1CCCC2=C1C(c1cccs1)Nc1ccc3ncccc3c12 (stereo unspecified)	none (no result: CD11b adhes inh, MRP reversal, Mac1 fbg enh)
COc1cccc(Oc2cn[nH]c2-c2ccc(OC)cc2O)c1	Cav32 inh -4.9
O=C(O)CC(Cc1ccc(Cl)cc1)C(=O)NCc1ccccc1 (stereo unspecified)	none (no result: PTK2B oligo ant, Cav32 inh, MRP reversal)
CCC1ON(C(C)C)C2c3nc4ccccc4n3CC12 (stereo unspecified)	none (no result: PTK2B oligo ant, CD11b adhes inh, MRP-1 activ, MRP reversal, Mac1 fbg enh)
CCC(NC(=O)Nc1nnc(C(F)(F)F)s1)(C(F)(F)F)C(F)(F)F	CD11b adhes inh 107, Cav32 inh -7.8
O=C(c1ccccc1Oc1ccccc1)N1CCN(c2ccccc2F)CC1	Cav32 inh -5.4
Cc1cccc(C(=O)NNC(=O)CCC(=O)Nc2cccc(Cl)c2C)c1	none (no result: PTK2B oligo ant, CD11b adhes inh, Cav32 inh, MRP reversal, Mac1 fbg enh)
Cc1cccc(C)c1-n1c(C)cc(/C=N/NC(N)=S)c1C	Cav32 inh -5.9 (no result: MRP reversal)
COc1c(S(=O)(=O)N2CCCCC2)ccc2c(S(=O)(=O)N3CCCCC3)cccc12	PTK2B oligo ant -3.47 (no result: CD11b adhes inh, MRP-1 activ, Cav32 inh, Mac1 fbg enh)
COc1ccc(N2CCN(C(c3cccs3)c3nnnn3C3CCCC3)CC2)cc1 (stereo unspecified)	none
Fc1ccccc1N1CCN(C(c2ccccn2)c2nnnn2C2CCCCC2)CC1 (stereo unspecified)	none
[O-][n+]1c2c(c3c4non(O)c4ccc31)CCCC2	CD11b adhes inh 96, Cav32 inh -6.8
O=C(c1cccn(Cc2cccc(Cl)c2)c1=O)N1CCOCC1	none (no result: CD11b adhes inh, MRP reversal, Mac1 fbg enh)
CCOc1ccc(N(CC(=O)NC2CCCCC2)C(=O)CSc2nnc(COc3ccccc3)o2)cc1	Cav32 inh -4.3 (no result: CD11b adhes inh, Mac1 fbg enh)
CCc1cc(/C(Cc2ccccn2)=N\O)c(O)cc1O	none
Cc1ccc2c(CC(=O)NCc3ccco3)coc2c1C	Cav32 inh -9.4
O=C(NCc1ccc(C(F)(F)F)cc1)C1CC(c2ccccc2C(F)(F)F)=NO1 (stereo unspecified)	none (no result: PTK2B oligo ant, CD11b adhes inh, MRP-1 activ, MRP reversal, Mac1 fbg enh)
CC(C)(C)n1nnnc1C(c1cccs1)N(Cc1ccccc1)Cc1cccnc1 (stereo unspecified)	PTK2B oligo ant -4.2, Cav32 inh -4.6 (no result: CD11b adhes inh, Mac1 fbg enh)
COc1ccc(NS(=O)(=O)c2ccc(OC)c(NC(=O)CCC3CCCC3)c2)cc1	none (no result: PTK2B oligo ant, CD11b adhes inh, Cav32 inh, MRP reversal, Mac1 fbg enh)
CCOc1ccc(-c2nc(S(=O)(=O)c3ccccc3)c(NCc3cccnc3)o2)cc1	PTK2B oligo ant -3.3 (no result: Cav32 inh)
C(=N\c1nc2ccccc2[nH]1)/c1cccs1	Cav32 inh 3.1
COc1ccccc1CN1C(=O)CCC1(C)C(=O)NC1CCCCCC1 (stereo unspecified)	none
CCS(=O)(=O)c1ccc2oc(SCC(=O)NC34CC5CC(CC(C5)C3)C4)nc2c1	Cav32 inh -7.2
Cc1ccc(C)c(N2CCN(C(=O)c3ccc(NS(=O)(=O)c4c(C)noc4C)cc3)CC2)c1	Cav32 inh -8.3 (no result: MRP reversal)
C=CCSC1=C(C#N)C2(CCCCC2)C(C#N)C(=O)N1 (stereo unspecified)	none
COc1ccc(-n2c(CNc3ccc(C)cc3)nnc2SCc2ccccc2)cc1	none (no result: PTK2B oligo ant, CD11b adhes inh, Cav32 inh, MRP reversal, Mac1 fbg enh)
Fc1ccc(N2CCN(c3ccc4c(C(F)(F)F)cc(C(F)(F)F)nc4n3)CC2)cc1	Cav32 inh -4 (no result: CD11b adhes inh, MRP reversal, Mac1 fbg enh)
CNC(=S)N1N=C(c2ccc(C)cc2)CC1c1ccc(OC)cc1 (stereo unspecified)	Cav32 inh -4.1 (no result: CD11b adhes inh, MRP reversal, Mac1 fbg enh)
Cc1cc(N2CCN(c3cccc(C)c3C)CC2)nc(-c2ccccc2)n1	MRP-1 activ 5.1 (no result: CD11b adhes inh, Mac1 fbg enh)
CNc1sc(C(=O)c2ccccc2F)c(N)c1-c1nc2ccccc2s1	MRP-1 activ 6.8
CCC(C)NC(=O)C1=C(C)C(=O)OC12CCC(C)CC2 (stereo unspecified)	none (no result: PTK2B oligo ant)
O=C(Nc1ccccc1)N1CCN(c2ccc(F)cc2)CC1	none (no result: CD11b adhes inh, Mac1 fbg enh)
C(=C\c1ccccc1)/CSc1nnc(-c2cnccn2)n1Cc1ccco1	Cav32 inh -3.5 (no result: CD11b adhes inh, Mac1 fbg enh)
O=C(c1ccco1)N1CCN(CC(O)Cn2c3ccccc3c3ccccc32)CC1 (stereo unspecified)	Cav32 inh -4.84

From PubChem
